PGC1a acetyl inh – PGC1a acetylation modulation, inhibitor mode; U2OS PGC1a acetylation, AlphaScreen anti-acetyl-lysine; with virally co-expressed GCN5 acetyltransferase; AID 651687; 350,000 tested, 0.17% active; inhibition, % at 15.6 µM;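 active = every replicate shows inhibition of at least 40%; inconclusive = mean inhibition at least 40% but some replicate below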
C2C12 statin – protects C2C12 myotubes from simvastatin toxicity; 330,000 tested, 0.78% active; rescue of ATP level, % at 7.49 µM; ATP luminescence, 48 h; scaled: DMSO 0, geranylgeraniol control 100;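 active = mean ATP rescue above about 67%, or every replicate alone reaching that limit, limit read from the data, passing the limit was not always enough; inconclusive = no clear call, values can overlap the other calls; inactive = mean under the limit and some replicate under it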;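 note: myotubes were challenged with 10 µM simvastatin during compound exposure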
DENV2 CPE – DENV2-induced cell death inhibition; DENV2-infected cells, cytopathic effect rescue, plate reader; CPE inhibition, % at 9.99 µM; 350,000 tested, 1.7% active; in the data active = CPE inhibition above about 20%, passing the limit was not always enough; inconclusive = no clear call, values can overlap the other calls; tested in BHK-21 cells
miR122 inh – blocks miR-122 activity in Huh7 sensor cells. 340,000 tested, 0.3% active. activation (reporter increase), % at 12.5 µM. AID 602342. Huh7 miR-122 Renilla luciferase sensor, 48 h; neutral wells = 0, positive control = 100;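 active = mean replicate activation score at least 90 and every replicate individually at or above 90; inconclusive = only one of the two criteria met; inactive = neither criterion met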;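 note: higher luciferase means less miR-122 activity so hits act as miR-122 inhibitors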
PvdQ acylase – P. aeruginosa PvdQ acylase inhibition; purified PvdQ acylase, fluorescence plate reader; 340,000 tested, 0.063% active; AID 488965; inhibition, % at 10 µM; in the data active = inhibition above about 30%, passing the limit was not always enough; inconclusive = no clear call, values can overlap the other calls
Hits are given with their value; ! = not active in a repeat. A selection: hits, their analogues and other compounds. The true share with any hit is near 2.2%.

CC(=O)c1cc2c(cc1NC(=O)c1c(-c3ccccc3)noc1C)OCO2 was read as PGC1a acetyl inh inactive, C2C12 statin 85, miR122 inh inactive and PvdQ acylase inactive.
For CCCN(C)C[C@@H]1OCCCC[C@H](C)Oc2ccc(N(C)C)cc2C(=O)N([C@H](C)CO)C[C@@H]1C the results were PGC1a acetyl inh inactive, C2C12 statin inactive, DENV2 CPE 69 and miR122 inh inactive.
For COCCNC(=O)C1(C)CCCN(C(=O)c2ccc(-c3ccccc3)cc2)C1 (stereo not given) the results were PGC1a acetyl inh inactive, C2C12 statin inactive, DENV2 CPE inactive and miR122 inh inactive.
`O=C(C[C@@H]1C[C@H]2c3cc(NC(=O)CC4CC4)ccc3O[C@H]2[C@@H](CO)O1)NCc1cccc(F)c1` gave PGC1a acetyl inh inactive, C2C12 statin inactive, DENV2 CPE inactive and miR122 inh inactive.
`CCCC(=O)Nc1ccc2c(c1)C(=O)N(C)C[C@@H](OC)[C@@H](C)CN(Cc1ccc(-c3ccccn3)cc1)[C@H](C)CO2` gave PGC1a acetyl inh inactive, C2C12 statin inactive and DENV2 CPE 27.
`CCC(=O)N(C)C[C@H]1Oc2cc(C#CC(C)C)ccc2S(=O)(=O)N([C@H](C)CO)C[C@@H]1C` gave PGC1a acetyl inh inactive, C2C12 statin inactive, DENV2 CPE inactive and miR122 inh inactive.
`COc1cccc(CNC(=O)C[C@H]2CC[C@H]3[C@H](COc4ccc(NC(=O)c5cccs5)cc4C(=O)N3C)O2)c1` gave PGC1a acetyl inh inactive, C2C12 statin inactive, DENV2 CPE inactive and miR122 inh inactive.
Screening C[C@H]1CN([C@@H](C)CO)C(=O)c2cc(NS(=O)(=O)c3ccc(F)cc3)ccc2O[C@@H]1CN(C)S(=O)(=O)c1ccc(F)cc1 returned PGC1a acetyl inh inactive, C2C12 statin inconclusive, DENV2 CPE 54 and miR122 inh inactive.
Screening C=CCNc1nc(C(=O)OCC(=O)Nc2ccccc2C(F)(F)F)cs1 returned C2C12 statin inactive, DENV2 CPE inactive and PvdQ acylase inactive.
C[C@@H]1CN([C@H](C)CO)C(=O)Cc2cc(NC(=O)NC3CCCCC3)ccc2O[C@@H]1CN(C)Cc1ccc(C(=O)Nc2ccccc2N)cc1 was read as PGC1a acetyl inh inactive and DENV2 CPE 28.
`O=C(C[C@@H]1CC[C@H]2[C@@H](COC[C@@H](O)CN2C(=O)c2ccccc2)O1)Nc1ccc(-c2ccccc2)cc1` gave PGC1a acetyl inh inactive, C2C12 statin inactive, DENV2 CPE 48.3 and miR122 inh inactive.
N#Cc1cccc(CN2C=NS(=O)(=O)c3ccccc32)c1 was read as PGC1a acetyl inh inactive, C2C12 statin inactive, DENV2 CPE inactive, miR122 inh inactive and PvdQ acylase inactive.
Screening COc1cccc(C#Cc2cnc3c(c2)C(=O)N([C@H](C)CO)C[C@H](C)[C@@H](CN(C)C(C)=O)O3)c1 returned PGC1a acetyl inh inactive, C2C12 statin inactive, DENV2 CPE 23.6 and miR122 inh inactive.
`CC(=O)C[C@@H](O)CC(=O)[C@@H]1OC(=O)CCCCCCc2ccccc21` gave PGC1a acetyl inh inactive, C2C12 statin 112, DENV2 CPE inactive, miR122 inh inactive and PvdQ acylase inactive.
`O=C1NCCCC1C(=O)N1CCCCC1` (stereo not given) gave PGC1a acetyl inh inactive, C2C12 statin inactive, DENV2 CPE inactive and PvdQ acylase inactive.
For Cc1nnc(N2C(=O)c3cccc4cccc(c34)C2=O)s1 the results were PGC1a acetyl inh inactive, miR122 inh inactive and PvdQ acylase inactive.
Screening C[C@H](CO)N1C[C@H](C)[C@H](CN(C)Cc2ccc(C(F)(F)F)cc2)Oc2ccc(NC(=O)CCC(F)(F)F)cc2C1=O returned PGC1a acetyl inh inactive, C2C12 statin inactive, DENV2 CPE inactive and miR122 inh inactive.
`CO[C@H]1CN(C)C(=O)c2ccc(NC(=O)C3CC3)cc2OC[C@H](C)N(Cc2ccc(F)cc2)C[C@@H]1C` gave PGC1a acetyl inh inactive and DENV2 CPE inactive.
Screening C[C@@H]1CCCCO[C@@H](CN(C)C(=O)Nc2ccc(C(F)(F)F)cc2)[C@@H](C)CN([C@H](C)CO)C(=O)c2cc(NC(=O)C3CCCCC3)ccc2O1 returned PGC1a acetyl inh inactive, C2C12 statin inactive, DENV2 CPE 27 and miR122 inh inactive.
Screening C[C@@H]1CN([C@H](C)CO)C(=O)c2cc(Br)cnc2O[C@@H]1CN(C)C(=O)c1ccccc1 returned PGC1a acetyl inh inactive, C2C12 statin inactive, DENV2 CPE 65.1! and miR122 inh inactive.
`CC(C)NC(=O)N(C)C[C@@H]1OCCCC[C@H](C)Oc2ccc(N(C)C)cc2C(=O)N([C@@H](C)CO)C[C@H]1C` gave PGC1a acetyl inh inactive, DENV2 CPE inactive and miR122 inh inactive.
CN(CC(=O)Nc1cc(C(F)(F)F)ccc1-n1cncn1)Cc1nc2ccccc2c(=O)[nH]1 was read as PGC1a acetyl inh inactive, C2C12 statin inactive, DENV2 CPE inactive, miR122 inh inactive and PvdQ acylase inactive.
C[C@H]1CN([C@@H](C)CO)S(=O)(=O)c2ccc(-c3ccncc3)cc2O[C@@H]1CN(C)C(=O)c1ccc2c(c1)OCO2 was read as PGC1a acetyl inh inactive, C2C12 statin inactive, DENV2 CPE 26 and miR122 inh inactive.
Screening CO[C@H]1CN(C)C(=O)c2ccc(NS(=O)(=O)c3cccc(F)c3)cc2OC[C@H](C)NC[C@@H]1C returned PGC1a acetyl inh inactive and DENV2 CPE inactive.
C[C@@H]1CN([C@H](C)CO)C(=O)c2cccc(NC(=O)C3CC3)c2O[C@@H]1CN(C)Cc1ccccc1 was read as PGC1a acetyl inh inactive, C2C12 statin inactive, DENV2 CPE inactive and miR122 inh inactive.
C[C@H]1CN([C@@H](C)CO)C(=O)c2cc(NS(=O)(=O)c3ccc(Cl)cc3)ccc2O[C@@H]1CN(C)S(=O)(=O)c1cccs1 was read as PGC1a acetyl inh inactive, C2C12 statin inactive, DENV2 CPE 39 and miR122 inh inactive.
`CO[C@H]1CN(C)C(=O)c2cc(NC(=O)Nc3cccc(F)c3)ccc2OC[C@H](C)N(C(C)=O)C[C@@H]1C` gave PGC1a acetyl inh inactive, C2C12 statin inactive, DENV2 CPE inactive and miR122 inh inactive.
For COc1ccc(S(=O)(=O)N(C)C[C@@H]2Oc3c(NC(=O)NC4CCCCC4)cccc3C(=O)N([C@H](C)CO)C[C@@H]2C)cc1 the results were PGC1a acetyl inh inactive, C2C12 statin inactive, DENV2 CPE inactive and miR122 inh inactive.
C[C@H](CO)N1C[C@H](C)[C@@H](CN(C)C(=O)c2cccnc2)Oc2cc(C#CC3CC3)ccc2S1(=O)=O was read as PGC1a acetyl inh inactive, C2C12 statin inactive, DENV2 CPE inactive and miR122 inh inactive.
`COc1ccc(-n2c(C)cc(C=O)c2C)cc1Cl` gave PGC1a acetyl inh inactive, C2C12 statin 102, miR122 inh inactive and PvdQ acylase inactive.
Screening CC(C)N1C(=O)CC(Nc2ccc(N3CCOCC3)cc2)C1=O (stereo not given) returned C2C12 statin inactive, miR122 inh 183 and PvdQ acylase inactive.
Screening CCCCCn1c(=O)c(C(=O)c2ccccc2)nc2ccccc21 returned PGC1a acetyl inh inactive, C2C12 statin 121, miR122 inh inactive and PvdQ acylase inactive.
`COc1ccc(NC(=O)Nc2cccc3c2O[C@H](CN(C)C(=O)NC2CCCCC2)[C@H](C)CN([C@@H](C)CO)C3=O)cc1` gave PGC1a acetyl inh inactive, C2C12 statin inactive, DENV2 CPE 88 and miR122 inh inactive.
`C[C@@H]1CN([C@H](C)CO)C(=O)c2cc(NC(=O)c3ccccc3)ccc2O[C@@H](C)CCCCO[C@@H]1CN(C)Cc1ccccc1` gave PGC1a acetyl inh inactive, DENV2 CPE inactive and miR122 inh inactive.

Assay outcomes from PubChem.
